Measurements from PubChem BioAssay (NCATS).
Inconclusive results are not listed. Active and inactive are the calls of the source. Unless noted, the call rests on the fitted dose curve.

Columns and labels:
[1] = biological target: Glucocorticoid receptor (Homo sapiens) (UniProt P04150); assay: qHTS assay for small molecule agonists of glucocorticoid receptor signaling (AID 588532; active means well fitted curve in the direction sought with a large enough effect in the signal ratio, with a control signal flat; the % refers to the signal ratio;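 further: 100% = dexamethasone at 0.1 µM and 0% = DMSO only wells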); conditions: HeLa MMTV-bla, beta-lactamase ratio, agonist, 18 h; activation: stronger effect = higher value, percent of dexamethasone control, DMSO zero
Outline: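 Titration series, up to 92 uM, applied to GRE-bla HeLa cells for 18 h at 37 C. Detection by CCF4 FRET substrate after 2 h at RT.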

[2] = biological target: Peroxisome proliferator-activated receptor delta (Homo sapiens) (UniProt Q03181); assay: qHTS assay for small molecule agonists of peroxisome proliferator-activated receptor delta signaling (AID 588534);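 further: 0% = DMSO basal wells and 100% = positive control agonist at 10 µM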
Outline: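 Fluorescence from CCF4 substrate cleavage by beta-lactamase reporter, read 2 hrs at RT, measured agonist activity. Compounds were tested with 18 hrs exposure at 37 C. Concentration-response data fitted to Hill equation.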

[3] = qHTS assay for small molecule antagonists of peroxisome proliferator-activated receptor delta signaling (AID 588535; active means well fitted inhibition curve with a large enough effect in the signal ratio, with a control signal flat, not every such curve was filed as active; the % refers to the signal ratio;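 on max response: cells co-treated with a PPAR-delta agonist as stimulator during compound exposure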); conditions: HEK293T PPARd-UAS-bla, beta-lactamase FRET ratio, 18 h; 460 nm channel
Outline: (§1)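 Reporter: UAS-bla under PPAR-delta response element, HEK293T host. Medium: 2% charcoal/dextran FBS. Dosing: titration, 18 hrs, 37 C. Detection: CCF4, 2 hrs RT, 405 ex/460 and 530 em.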

[4] = biological target: Peroxisome proliferator-activated receptor delta (Homo sapiens) (UniProt Q03181); assay: as above
Outline: as §1

[5] = biological target: Peroxisome proliferator-activated receptor gamma (Homo sapiens) (UniProt P37231); assay: qHTS assay for small molecule agonists of peroxisome proliferator-activated receptor gamma signaling (AID 588536; active means well fitted curve in the direction sought with a large enough effect in the signal ratio, with a control signal flat, not every such curve was filed as active; the % refers to the signal ratio;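 further: 0% = DMSO basal wells and 100% = rosiglitazone at 2 µM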)
Outline: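 Test agents, titrated, stimulated HEK293 UAS-bla cells overnight (16 h, 37 C). Substrate CCF4 was then added for two hours at room temperature before fluorescence reading.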

[6] = biological target: Peroxisome proliferator-activated receptor gamma (Homo sapiens) (UniProt P37231); assay: qHTS assay for small molecule antagonists of peroxisome proliferator-activated receptor gamma signaling (AID 588537; active means well fitted inhibition curve with a large enough effect in the signal ratio, with a control signal flat, not every such curve was filed as active; the % refers to the signal ratio;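 further: reporter cells co-stimulated with 50 nM rosiglitazone agonist during compound treatment; % of control where 0% means no effect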)
Outline: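 We seeded GeneBLAzer HEK293 reporter cells at 3000 per well, allowed 6-6.5 h attachment at 37 C, then co-treated with test compound titrations and 50 nM rosiglitazone overnight (16 h). Inhibition was quantified from 460/530 nm emission ratios.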

[7] = biological target: Vitamin D3 receptor (Homo sapiens) (UniProt P11473); assay: qHTS assay for small molecule antagonists of vitamin D receptor signaling (AID 588541);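 further: receptor activated by calcitriol during compound treatment; series mostly up to about 77 µM; on the % scale 0 is the no-effect control and ±100 the full control effect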
Outline: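 VDR-UAS-bla HEK293T cells (2000/well, 2% charcoal-stripped FBS) were treated with titrated compounds plus 1-alpha,25-dihydroxyvitamin D3 (50 nM or 3 nM final) for 16 h at 37 C. CCF4 beta-lactamase fluorescence was read; Hill fits gave IC50.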

[8] = biological target: Vitamin D3 receptor (Homo sapiens) (UniProt P11473); assay: qHTS assay for small molecule agonists of vitamin D receptor signaling (AID 588543);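 further: 0% = DMSO basal and 100% = reference agonist control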
Outline: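 VDR-UAS-bla HEK293T cells, 2000/well, 2% charcoal-stripped FBS; compound titration 16 h at 37 C; CCF4 beta-lactamase ratio read. Normalized to 50 nM 1-alpha,25-dihydroxyvitamin D3 (100%) and DMSO; Hill fit gives EC50, efficacy.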

[9] = biological target: Retinoic acid receptor RXR-alpha (Homo sapiens) (UniProt P19793); assay: qHTS assay for small molecule agonists of retinoid X receptor alpha signaling (AID 588544);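 further: 0% = DMSO basal wells and 100% = reference agonist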
[10] = biological target: Thyroid hormone receptor beta (Homo sapiens) (UniProt P10828); assay: qHTS assay for small molecule agonists of thyroid hormone receptor beta signaling (AID 588545);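 further: 0% = DMSO only and 100% = 10 nM T3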
Outline: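 TR-UAS-bla-GripTite HEK 293 cells in medium with 2% charcoal/dextran FBS, 0.1 mM NEAA and 1 mM sodium pyruvate were treated with titrated compounds for 18 hrs at 37 C. Beta-lactamase reporter was read with CCF4 dye (ex 405, em 460/530 nm); EC50 from Hill fits.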

[11] = qHTS assay for small molecule antagonists of retinoid X receptor alpha signaling (AID 588546; active means well fitted inhibition curve with a large enough effect in the signal ratio, with a control signal flat, not every such curve was filed as active; the % refers to the signal ratio;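 further: cells stimulated with 9-cis-retinoic acid as agonist; on the % scale 0 is the no-effect control and ±100 the full control effect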); conditions: HEK293T RXRa-UAS-bla, beta-lactamase ratio, antagonist mode; measured here: W530 green channel, cytotoxicity proxy
Outline: (§2)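 Beta-lactamase reporter inhibition, read as CCF4 fluorescence ratio (ex 405, em 460/530 nm) after 2 h at RT. HEK293T UAS-bla cells, 2500/well, were stimulated with 9-cis-RA at 500 or 100 nM final alongside test compound for 18 h at 37 C.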

[12] = biological target: Retinoic acid receptor RXR-alpha (Homo sapiens) (UniProt P19793); assay: as above; conditions: HEK293T RXRa-UAS-bla, beta-lactamase ratio, antagonist mode
Outline: as §2

[13] = qHTS assay for small molecule activators of the p53 signaling pathway (AID 651743; active means well fitted activation curve with a large enough effect in the signal ratio, not every such curve was filed as active; the % refers to the signal ratio; further: series mostly up to about 92 µM; % of control where 0% means no effect); conditions: HCT-116 p53RE-bla, beta-lactamase FRET ratio, 16 h; activation: stronger effect = higher value
Outline: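 Cell-based beta-lactamase reporter (p53 response elements, HCT-116 background). After a 5-hour preincubation, cells received compound for 16 hours at 37 C; substrate development ran 2 hours at room temperature.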

[14] = qHTS assay for environmental chemicals that activate the Aryl hydrocarbon Receptor (AhR) signaling pathway (AID 651777; active means well fitted curve in the direction sought with a large enough effect; an effect the other way counts as inactive or inconclusive; further: % of control where 0% means no effect; nearly all actives have a fitted effect of over 15% in size); conditions: 1A2-DRE human hepatoma cells, luciferase, 24 h; activation: stronger effect = higher value
Outline: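 Measured luciferase activity, read 30 min after One-Glo addition at room temperature, from human hepatoma cells bearing a dioxin response element–CYP1A2 promoter reporter and exposed to compound for 24 hr at 37 C.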

[15] = biological target: Peroxisome proliferator-activated receptor alpha (Homo sapiens) (UniProt Q07869); assay: qHTS assay for small molecule agonists of the peroxisome proliferator-activated receptor alpha (PPARalpha) signaling pathway (AID 651778; active means well fitted curve in the direction sought with a large enough effect; an effect the other way counts as inactive or inconclusive; further: % of control where 0% means no effect); conditions: PathHunter PPARalpha complementation, chemiluminescence, 6 h; max response: stronger effect = higher value
Outline: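 Cells plated at 2,000/well and held overnight at 37 C, 5% CO2, then compound added by pin tool for 6 hr; after PathHunter detection reagent and 60 min at room temperature, chemiluminescence from enzyme complementation was read.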

[16] = qHTS assay for small molecule agonists of the antioxidant response element (ARE) signaling pathway measured by Nrf2-dependant transcriptional activity (AID 720636; active means well fitted curve in the direction sought with a large enough effect in the repeat runs; an effect the other way counts as inactive or inconclusive;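 further: HepG2 cells with an ARE-driven luciferase reporter; % of control where 0% means no effect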)
Outline: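 In HepG2 cells engineered with an Nrf2-responsive luciferase gene, ARE induction was quantified as luminescence after 16 hr compound treatment at 37 C.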

[17] = qHTS assay for small molecule agonists of the antioxidant response element (ARE) signaling pathway measured by Nrf2-dependant transcriptional activity - cell viability counter screen (AID 720653; active means well fitted curve in the direction sought with a large enough effect in the repeat runs; an effect the other way counts as inactive or inconclusive; further: on the % scale 0 is the no-effect control and ±100 the full control effect); conditions: ARE-bla HepG2 viability, CellTiter-Glo ATP luminescence, 16 h; max response: stronger effect = lower value
Outline: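 ARE-bla HepG2 cells (2,000/well) rested 5 hrs at 37C/5% CO2, then exposed to compounds in DMSO for 16 hrs. Viability was read in the same wells as intracellular ATP by luminescence, 30 min at room temperature after reagent addition.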

[18] = qHTS assay for cell viability of HEK293 cells (AID 743288; active means well fitted curve in the direction sought with a large enough effect; an effect the other way counts as inactive or inconclusive; further: on the % scale 0 is the no-effect control and ±100 the full control effect; nearly all actives have a fitted effect of over 50% in size); conditions: ATP luminescence (CellTiter-Glo), 18 h; max response: stronger effect = lower value
Outline: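 Parental HEK293 cells, 2,000 per well, preincubated at least 5 h at 37 C, then exposed to compounds in DMSO for 18 h at 37 C. Viability by CellTiter-Glo ATP luminescence after 30 min at room temperature.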

[19] = qHTS assay for cell viability of the p53RE-bla HCT-116 cell line (AID 743292; active means well fitted curve in the direction sought with a large enough effect; an effect the other way counts as inactive or inconclusive; further: on the % scale 0 is the no-effect control and ±100 the full control effect; nearly all actives have a fitted effect of over 55% in size)
Outline: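 Intracellular ATP of p53RE-bla HCT-116 cells measured by luciferase luminescence following 16 h compound incubation at 37 C; DMSO-only wells served as vehicle controls.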

[20] = biological target: Nuclear receptor subfamily 1 group I member 2 (Rattus norvegicus) (UniProt Q9R1A7); assay: qHTS assay for small molecule activators of the rat pregnane X receptor (rPXR) signaling pathway (AID 651751; call rule not given here; further: 0% is about no effect); conditions: rPXR reporter cells, luciferase (One-Glo), 24 h
Nuclear receptor subfamily 1 group I member 2 (Rattus norvegicus), sequence (Q9R1A7 whole entry, looked up): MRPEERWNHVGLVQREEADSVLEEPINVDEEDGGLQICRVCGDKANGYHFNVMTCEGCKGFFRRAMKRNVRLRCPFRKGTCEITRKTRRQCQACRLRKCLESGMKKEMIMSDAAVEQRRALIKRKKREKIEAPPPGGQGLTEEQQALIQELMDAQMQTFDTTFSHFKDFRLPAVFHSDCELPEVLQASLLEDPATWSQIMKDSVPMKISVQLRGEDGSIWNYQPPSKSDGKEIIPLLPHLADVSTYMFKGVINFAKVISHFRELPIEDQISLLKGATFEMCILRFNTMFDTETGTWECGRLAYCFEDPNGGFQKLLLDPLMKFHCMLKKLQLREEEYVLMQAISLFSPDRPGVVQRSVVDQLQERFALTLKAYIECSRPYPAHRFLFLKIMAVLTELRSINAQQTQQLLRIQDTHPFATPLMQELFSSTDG

Peroxisome proliferator-activated receptor alpha (Homo sapiens), sequence (Q07869 whole entry, looked up): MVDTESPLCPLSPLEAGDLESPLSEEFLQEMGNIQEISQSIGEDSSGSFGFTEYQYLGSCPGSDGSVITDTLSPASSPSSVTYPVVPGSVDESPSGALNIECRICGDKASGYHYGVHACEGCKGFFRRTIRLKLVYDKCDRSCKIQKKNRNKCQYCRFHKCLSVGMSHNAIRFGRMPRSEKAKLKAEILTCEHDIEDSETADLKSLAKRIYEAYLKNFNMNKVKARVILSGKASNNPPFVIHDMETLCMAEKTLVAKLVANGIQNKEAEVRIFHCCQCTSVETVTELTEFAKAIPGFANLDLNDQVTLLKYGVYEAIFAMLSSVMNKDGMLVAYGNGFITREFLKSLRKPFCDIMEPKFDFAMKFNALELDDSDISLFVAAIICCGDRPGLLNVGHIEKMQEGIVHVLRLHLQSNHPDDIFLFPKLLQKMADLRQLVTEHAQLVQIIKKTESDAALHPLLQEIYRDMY
Retinoic acid receptor RXR-alpha (Homo sapiens), sequence (P19793 whole entry, looked up): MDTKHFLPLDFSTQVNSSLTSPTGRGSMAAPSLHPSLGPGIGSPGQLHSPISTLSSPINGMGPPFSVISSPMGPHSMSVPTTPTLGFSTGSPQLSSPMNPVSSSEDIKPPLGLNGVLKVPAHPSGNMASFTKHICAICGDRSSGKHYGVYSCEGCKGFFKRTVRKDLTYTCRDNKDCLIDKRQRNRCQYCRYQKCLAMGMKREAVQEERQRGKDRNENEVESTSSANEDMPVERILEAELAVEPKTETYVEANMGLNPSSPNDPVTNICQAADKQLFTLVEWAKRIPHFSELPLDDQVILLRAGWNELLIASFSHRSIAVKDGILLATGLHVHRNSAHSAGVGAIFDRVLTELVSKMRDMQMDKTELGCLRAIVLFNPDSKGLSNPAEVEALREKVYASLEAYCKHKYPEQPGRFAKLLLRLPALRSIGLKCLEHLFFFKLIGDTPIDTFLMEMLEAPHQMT
Vitamin D3 receptor (Homo sapiens), sequence (P11473 whole entry, looked up): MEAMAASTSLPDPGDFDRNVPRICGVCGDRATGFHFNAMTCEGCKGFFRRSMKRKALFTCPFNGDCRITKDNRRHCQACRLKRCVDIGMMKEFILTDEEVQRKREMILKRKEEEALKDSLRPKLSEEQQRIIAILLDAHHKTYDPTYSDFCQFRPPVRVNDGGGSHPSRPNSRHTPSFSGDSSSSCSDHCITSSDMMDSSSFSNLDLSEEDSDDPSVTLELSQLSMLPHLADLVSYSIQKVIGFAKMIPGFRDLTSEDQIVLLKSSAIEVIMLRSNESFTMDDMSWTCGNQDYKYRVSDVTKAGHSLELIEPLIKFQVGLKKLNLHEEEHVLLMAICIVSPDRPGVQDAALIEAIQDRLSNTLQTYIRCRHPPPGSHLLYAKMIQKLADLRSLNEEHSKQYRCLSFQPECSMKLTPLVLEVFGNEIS
Thyroid hormone receptor beta (Homo sapiens), sequence (P10828 whole entry, looked up): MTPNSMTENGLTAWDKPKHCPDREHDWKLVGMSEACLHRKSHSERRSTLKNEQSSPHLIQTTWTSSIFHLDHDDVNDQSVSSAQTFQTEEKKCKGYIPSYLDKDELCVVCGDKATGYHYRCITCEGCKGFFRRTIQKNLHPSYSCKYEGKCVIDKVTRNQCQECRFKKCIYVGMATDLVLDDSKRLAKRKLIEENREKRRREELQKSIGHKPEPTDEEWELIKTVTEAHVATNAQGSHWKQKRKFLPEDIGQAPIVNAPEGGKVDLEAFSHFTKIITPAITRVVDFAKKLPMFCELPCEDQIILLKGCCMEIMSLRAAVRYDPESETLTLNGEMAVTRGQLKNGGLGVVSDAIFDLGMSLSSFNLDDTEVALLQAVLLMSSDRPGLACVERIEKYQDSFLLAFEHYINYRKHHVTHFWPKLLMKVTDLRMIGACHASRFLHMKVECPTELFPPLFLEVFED
Glucocorticoid receptor (Homo sapiens), sequence (P04150 whole entry, looked up): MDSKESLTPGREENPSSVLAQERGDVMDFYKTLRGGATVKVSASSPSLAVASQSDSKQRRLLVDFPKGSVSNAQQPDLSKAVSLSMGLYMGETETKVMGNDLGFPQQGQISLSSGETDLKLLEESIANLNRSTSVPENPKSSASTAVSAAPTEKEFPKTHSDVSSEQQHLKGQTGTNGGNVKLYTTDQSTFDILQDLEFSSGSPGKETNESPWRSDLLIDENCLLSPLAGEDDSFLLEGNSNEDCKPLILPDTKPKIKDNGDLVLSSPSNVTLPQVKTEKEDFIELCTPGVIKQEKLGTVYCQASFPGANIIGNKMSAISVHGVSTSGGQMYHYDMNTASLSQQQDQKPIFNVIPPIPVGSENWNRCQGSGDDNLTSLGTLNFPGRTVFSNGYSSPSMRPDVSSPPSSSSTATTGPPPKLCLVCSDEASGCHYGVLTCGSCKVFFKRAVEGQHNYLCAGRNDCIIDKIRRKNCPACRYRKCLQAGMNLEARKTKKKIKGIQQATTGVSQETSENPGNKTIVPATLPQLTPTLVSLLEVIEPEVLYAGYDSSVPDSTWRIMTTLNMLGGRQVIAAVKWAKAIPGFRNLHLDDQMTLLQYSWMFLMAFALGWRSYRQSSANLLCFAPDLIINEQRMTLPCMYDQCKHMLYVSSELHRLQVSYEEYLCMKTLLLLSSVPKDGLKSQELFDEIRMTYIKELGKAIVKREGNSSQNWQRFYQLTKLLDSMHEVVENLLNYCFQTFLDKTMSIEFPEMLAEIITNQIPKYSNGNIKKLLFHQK
Peroxisome proliferator-activated receptor delta (Homo sapiens), sequence (Q03181 whole entry, looked up): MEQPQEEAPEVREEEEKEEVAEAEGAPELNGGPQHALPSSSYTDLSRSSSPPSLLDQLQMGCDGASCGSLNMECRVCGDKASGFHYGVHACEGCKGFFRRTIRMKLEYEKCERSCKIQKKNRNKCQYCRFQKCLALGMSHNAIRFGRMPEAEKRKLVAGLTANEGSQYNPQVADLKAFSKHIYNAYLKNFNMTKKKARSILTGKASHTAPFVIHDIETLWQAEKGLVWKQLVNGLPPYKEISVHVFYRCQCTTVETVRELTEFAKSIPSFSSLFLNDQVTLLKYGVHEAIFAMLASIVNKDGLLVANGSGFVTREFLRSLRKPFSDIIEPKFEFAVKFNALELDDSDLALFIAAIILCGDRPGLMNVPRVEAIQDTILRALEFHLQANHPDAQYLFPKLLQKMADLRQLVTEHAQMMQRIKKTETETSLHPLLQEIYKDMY
Peroxisome proliferator-activated receptor gamma (Homo sapiens), sequence (P37231 whole entry, looked up): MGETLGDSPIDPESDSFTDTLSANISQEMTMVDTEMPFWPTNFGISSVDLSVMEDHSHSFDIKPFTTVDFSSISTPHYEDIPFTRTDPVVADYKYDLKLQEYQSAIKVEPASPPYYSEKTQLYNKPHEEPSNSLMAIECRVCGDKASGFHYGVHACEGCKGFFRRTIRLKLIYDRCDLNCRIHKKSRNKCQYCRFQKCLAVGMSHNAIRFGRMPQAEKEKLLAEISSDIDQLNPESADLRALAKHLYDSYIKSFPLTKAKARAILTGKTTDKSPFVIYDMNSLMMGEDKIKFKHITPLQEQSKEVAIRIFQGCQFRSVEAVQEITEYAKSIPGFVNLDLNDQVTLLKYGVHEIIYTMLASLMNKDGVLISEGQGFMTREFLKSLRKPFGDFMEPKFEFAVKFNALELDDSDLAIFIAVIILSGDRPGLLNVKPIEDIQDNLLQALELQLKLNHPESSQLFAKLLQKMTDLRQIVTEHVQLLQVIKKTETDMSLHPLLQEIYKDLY

Nc1cccc(Cl)c1Cl
-14.5%: max response [11]
inactive: activation [1] 0.21% | outcome [2] | Potency [4] | Potency [5] | Potency [6] | Potency [7] | outcome [8] | Potency [9] | Potency [10] | max response [12] -4.45% | activation [13] -4.27% | activation [14] -0.499% | max response [15] -3.86% | Potency [16] | max response [17] -14.4% | max response [18] -1.9% | Potency [19] | max response [20] 0.634%
30.5%: max response [3]

[Ga]#[As]
33%: max response [3]
inactive: activation [1] 4.24% | outcome [2] | Potency [4] | Potency [5] | Potency [6] | Potency [7] | Potency [9] | Potency [10] | max response [12] 6.85% | activation [13] -1.62% | activation [14] 0.963% | max response [15] -1.03% | Potency [16] | max response [17] -2.5% | max response [18] -2.89% | Potency [19] | max response [20] -5.29%
-11%: max response [11]

CCOP(=S)(OCC)SCCl
inactive: activation [1] 12.1% | Potency [5] | Potency [7] | outcome [8] | activation [13] 0.473% | activation [14] 0.0178% | max response [15] -3.54% | Potency [16] | max response [17] -13.5% | max response [18] -19.2% | Potency [19] | max response [20] -4.02%

CCOP(=O)(OCC)OC(Cl)C(Cl)(Cl)Cl (stereo not drawn)
51.3%: max response [3]
-13.7%: max response [11]
inactive: activation [1] -1.92% | outcome [2] | Potency [4] | outcome [8] | Potency [9] | Potency [10] | max response [12] -17.2% | activation [13] -3.88% | max response [15] -2.65% | Potency [16] | max response [17] -17.4% | max response [18] -7.64% | Potency [19] | max response [20] 2.92%

CCOP(N)(=O)Oc1ccc(SC)c(C)c1 (stereo not drawn)
inactive: activation [1] -9.53% | outcome [2] | Potency [4] | Potency [5] | Potency [6] | Potency [7] | outcome [8] | Potency [9] | Potency [10] | max response [12] -26.2% | activation [13] -1.01% | activation [14] 0.564% | max response [15] -3.39% | Potency [16] | max response [17] -8.16% | max response [18] -8.45% | Potency [19] | max response [20] 4.69%
-11.1%: max response [11]
41.4%: max response [3]

CC(C)=CC1[C@H](C(=O)OCc2cccc(Oc3ccccc3)c2)C1(C)C (stereo partly drawn)
26%: max response [3]
-13.6%: max response [11]
inactive: activation [1] 1.86% | outcome [2] | Potency [4] | Potency [7] | outcome [8] | Potency [9] | Potency [10] | max response [12] 3.36% | activation [13] -1.37% | activation [14] -0.0338% | max response [15] -1.72% | Potency [16] | max response [17] -3.94% | max response [18] -10.6% | Potency [19]

CC(C)Oc1cc(-n2nc(C(C)(C)C)oc2=O)c(Cl)cc1Cl
22.7%: max response [3]
inactive: activation [1] 12% | outcome [2] | Potency [4] | Potency [7] | outcome [8] | Potency [10] | activation [13] 0.204% | activation [14] 0.842% | max response [15] 0.863% | Potency [16] | max response [17] -16% | max response [18] -26.7% | Potency [19]

CCOP(=O)(OCC)Oc1ccc2c(C)c(Cl)c(=O)oc2c1
36%: max response [3]
-10.4%: max response [11]
inactive: activation [1] -3.39% | outcome [2] | Potency [4] | Potency [7] | Potency [9] | max response [12] -0.0168% | activation [13] 2.64% | activation [14] 0.485% | max response [15] -3.26% | Potency [16] | max response [17] -2.45% | max response [18] -8.63% | Potency [19] | max response [20] 12.3%

O=[N+]([O-])Nc1nccn1Cc1ccc(Cl)nc1
-3.06%: max response [11]
inactive: activation [1] 0.289% | outcome [2] | Potency [4] | Potency [5] | Potency [6] | Potency [7] | Potency [9] | Potency [10] | max response [12] 5.37% | activation [13] -1.74% | max response [15] -0.0433% | Potency [16] | max response [17] -10.2% | max response [18] -8% | Potency [19] | max response [20] -4.49%
19.2%: max response [3]

CCNc1nc(Cl)nc(NC(C)(C)C)n1
inactive: Potency [4] | Potency [5] | Potency [6] | Potency [7] | outcome [8] | Potency [10] | activation [14] 6.82% | max response [15] 0.909% | Potency [16] | max response [17] -4.66% | Potency [19] | max response [20] 4.19%
33.2%: max response [3]

CCOP(=O)(OCC)SCSP(=S)(OCC)OCC
-5.91%: max response [11]
-37.2%: max response [3]
inactive: activation [1] -5.04% | outcome [2] | Potency [4] | Potency [5] | Potency [6] | Potency [7] | outcome [8] | Potency [10] | max response [12] -11.3% | activation [13] -1.69% | activation [14] 6.55% | max response [15] -0.113% | Potency [16] | max response [17] -1.01% | max response [18] -5.51% | Potency [19]

CC(C)CCCCCCOC(=O)c1ccccc1C(=O)OCCCCCCC(C)C
inactive: activation [1] 9.1% | outcome [2] | Potency [4] | Potency [7] | outcome [8] | Potency [9] | max response [12] -4.29% | activation [13] 0.433% | activation [14] 1.61% | max response [15] -1.61% | max response [18] -8.54% | Potency [19] | max response [20] 5.38%
-8.76%: max response [11]
-6.95%: max response [3]
